High-throughput results: PubChem, National Center for Advancing Translational Sciences (NCATS)
Cruzain inh noDet: qHTS Assay for Promiscuous and Specific Inhibitors of Cruzain (without detergent); Cruzipain (Trypanosoma cruzi), P25779; purified cruzain, Z-FR-AMC fluorescence, no detergent; Potency, µM, usual class: inhibitors; 2.3% of 200,000 active; AID 1476, 2009; note: nearly all actives have a fitted effect of over 40% in size
Target sequence (P25779 123-467 limits assumed): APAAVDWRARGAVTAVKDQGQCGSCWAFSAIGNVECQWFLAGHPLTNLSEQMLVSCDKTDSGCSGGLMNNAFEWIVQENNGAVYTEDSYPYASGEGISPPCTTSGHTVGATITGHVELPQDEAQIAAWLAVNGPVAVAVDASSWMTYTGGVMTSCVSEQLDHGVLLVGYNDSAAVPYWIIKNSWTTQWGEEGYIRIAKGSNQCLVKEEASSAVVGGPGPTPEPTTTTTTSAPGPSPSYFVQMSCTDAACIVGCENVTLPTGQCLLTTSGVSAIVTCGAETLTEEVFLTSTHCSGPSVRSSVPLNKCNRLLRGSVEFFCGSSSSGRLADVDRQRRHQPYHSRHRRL
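Detergent-free condition (0.00005% Triton X-100) in acetate buffer pH 5.5 with DTT. 1.5 nM enzyme and compound were pre-mixed 15 min, then 2 uM Z-FR-AMC substrate added; reaction progress from fluorescence change between first and third reads (60 s).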
Cruzain inh Det: qHTS Assay for Promiscuous and Specific Inhibitors of Cruzain (with detergent). Cruzipain (Trypanosoma cruzi), P25779. AID 1478, 2009. 0.43% of 200,000 active. Potency, µM, most hits filed as inhibitors. purified cruzain, Z-FR-AMC fluorescence, 0.01% Triton; note: nearly all actives have a fitted effect of over 40% in size
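Z-FR-AMC hydrolysis (2 uM substrate) by cruzain (1.5 nM) monitored kinetically at ex 360/em 450 nm after 15 min room-temperature compound exposure; 0.01% Triton X-100, pH 5.5, 5 mM DTT.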
NS1 function inh: qHTS Assay for Inhibitors of Influenza NS1 Protein Function | Potency, µM (titrated, usually from 46.1 µM) | 0.4% of 270,000 active | AID 2326, 2010; calls by dose curve; note: actives are rising curves; nearly all actives have a fitted effect of over 50% in size
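A cell-based growth assay was used: compounds that relieve NS1-induced slow growth of budding yeast raise OD600. Assay medium was yeast nitrogen base with ammonium sulphate and -URA supplement, pH 6.0, with 2% galactose.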
Numbers stand for hits. The full list was thinned out, with hits kept by preference. Unless noted, calls come from the whole dose curve; as a rule, active = well fitted curve in the direction sought with a large enough effect; inconclusive = small, poorly fitted or top-dose-only effect, or another doubt; inactive = no such curve, though single readings can be large; an effect the other way counts as inactive or inconclusive.

How did O=C(N/N=C/c1cn(-c2ccccc2)nc1-c1cc2ccccc2o1)c1ccccc1Br do in these assays?
Cruzain inh noDet: 7.9µM; Cruzain inh Det: inactive; NS1 function inh: inactive

Results for COCCNc1oc(/C=C/c2ccc(F)cc2)nc1C#N ?
Cruzain inh noDet: 20µM; Cruzain inh Det: 22µM

What do the screens show for `CC(C)c1ccc(NC(=O)c2cc3c(s2)-c2ccccc2SC3)cc1`?
Cruzain inh noDet: 10µM; Cruzain inh Det: inactive

What do the screens show for `CCc1ccc(NC(=O)Cn2c(=O)n(CCc3ccccc3)c(=O)c3sc4ccccc4c32)cc1`?
Cruzain inh noDet: inactive; Cruzain inh Det: inactive

What do the screens show for `CC(C)OCCCn1c(-c2ccco2)nc2nc3ccccc3nc21`?
Cruzain inh noDet: inconclusive; Cruzain inh Det: inconclusive; NS1 function inh: inactive

What do the screens show for `CC(C)=CCSc1nnc([C@@H](N)Cc2c[nH]c3ccccc23)o1`?
Cruzain inh noDet: inactive; Cruzain inh Det: inactive; NS1 function inh: inactive

How did COC(=O)c1sc(-c2ccccc2)cc1NC(=O)Nc1ccc(Cl)cc1 do in these assays?
Cruzain inh noDet: inconclusive; Cruzain inh Det: inactive

Results for FC(F)(F)c1cc(-c2ccco2)nc(N2CCN(c3ccccc3)CC2)n1 ?
Cruzain inh noDet: inactive; Cruzain inh Det: inactive; NS1 function inh: inactive

Results for O=C1NC(=S)S/C1=C\c1ccc(SCc2ccccc2)o1 ?
Cruzain inh noDet: inactive; Cruzain inh Det: inactive; NS1 function inh: inactive

What do the screens show for `Cc1ccc(NC(=O)CC2SC(=NCC3CCCO3)NC2=O)cc1Cl` (stereo unspecified)?
Cruzain inh noDet: inactive; Cruzain inh Det: inactive; NS1 function inh: inactive

Results for COc1ccccc1-c1nn2c(=O)cc(CN3CCN(S(=O)(=O)c4ccc(C)cc4)CC3)nc2s1 ?
Cruzain inh noDet: inactive; Cruzain inh Det: inactive

Results for C=CCn1c(SCC(=O)Nc2ccccc2OC)nnc1-c1ccco1 ?
Cruzain inh noDet: inactive; Cruzain inh Det: inactive; NS1 function inh: inactive

How did CCOc1ccc(/C=N/NC(=S)NC2CC3C=CC2C3)cc1 (stereo unspecified) do in these assays?
NS1 function inh: inactive

What do the screens show for `Cc1c(C(=O)NCC2COc3ccccc3O2)oc2ccc(S(=O)(=O)N3CC(C)CC(C)C3)cc12` (stereo unspecified)?
Cruzain inh noDet: 20µM; Cruzain inh Det: inactive; NS1 function inh: inactive

How did CCCCCCOC(=O)C(C#N)c1nc2ccccc2nc1N1CCN(C)CC1 (stereo unspecified) do in these assays?
Cruzain inh noDet: inactive; Cruzain inh Det: inactive; NS1 function inh: inactive

How did Cc1ccc(NC(=O)CC2S/C(=N/N=C/c3c[nH]c4ccccc34)NC2=O)cc1 (stereo unspecified) do in these assays?
Cruzain inh noDet: 20µM; Cruzain inh Det: inactive; NS1 function inh: inactive

What do the screens show for `O=S(=O)(Nc1nc2ccccc2nc1Nc1ccc(N2CCOCC2)cc1)c1cc(Cl)ccc1Cl`?
Cruzain inh noDet: 20µM; Cruzain inh Det: inactive; NS1 function inh: inactive

How did Cc1cccnc1NC(=O)Nc1cccs1 do in these assays?
Cruzain inh noDet: inactive; Cruzain inh Det: inactive; NS1 function inh: inactive

Results for O=C(CSc1ncc2c(n1)-c1ccccc1N(Cc1ccc(F)cc1)S2(=O)=O)c1ccc(Cl)cc1 ?
Cruzain inh noDet: 25µM; Cruzain inh Det: inactive

What do the screens show for `CC1CCCCC1NC(=O)Cn1nc(-c2ccccc2)ccc1=O` (stereo unspecified)?
Cruzain inh noDet: inactive; Cruzain inh Det: inactive; NS1 function inh: inactive

What do the screens show for `COc1ccccc1-c1nc(C#N)c(N2CCN(Cc3ccccc3)CC2)o1`?
Cruzain inh noDet: inactive; Cruzain inh Det: inactive; NS1 function inh: inactive

How did FC(F)(F)c1ccc(/C=N/N2CCN(Cc3cccc4ccccc34)CC2)cc1 do in these assays?
Cruzain inh noDet: inactive; Cruzain inh Det: inactive; NS1 function inh: inactive

What do the screens show for `O=S(=O)(Nc1nc2ccc(S(=O)(=O)N3CCCC3)cc2s1)c1ccc(F)cc1`?
Cruzain inh noDet: 15.8µM; Cruzain inh Det: inactive; NS1 function inh: inactive

What do the screens show for `COC(=O)c1ccc(C23CC4(C2)[C@H](CN(C)[C@@H]4c2ccccc2)C3c2ccccc2)cc1` (stereo partly specified)?
Cruzain inh noDet: inactive; Cruzain inh Det: inactive; NS1 function inh: inactive

What do the screens show for `O=C(NCc1ccccc1)c1ccc2c(c1)N(Cc1cccc(Cl)c1)C(=O)c1ccccc1S2(=O)=O`?
Cruzain inh noDet: inconclusive; Cruzain inh Det: inactive

What do the screens show for `c1ccc(N2CCN(c3nc4ccccc4n4nnnc34)CC2)cc1`?
Cruzain inh noDet: 25µM; Cruzain inh Det: inactive; NS1 function inh: inactive

How did O=C(Nc1nc2ccc(SC(F)F)cc2s1)c1ccc2c(c1)S(=O)(=O)c1ccccc1C2=O do in these assays?
Cruzain inh noDet: 5.01µM; Cruzain inh Det: inactive; NS1 function inh: inactive

Results for COc1ccc2nc(N(Cc3cccnc3)C(=O)CCc3ccccc3)sc2c1 ?
Cruzain inh noDet: inactive; Cruzain inh Det: inactive

Results for CCOc1ccc(NCc2nnc(SCC(=O)Nc3nc(-c4ccccc4)cs3)n2-c2ccccc2)cc1 ?
Cruzain inh noDet: 25µM; Cruzain inh Det: inactive; NS1 function inh: inactive

How did COc1cc(/C=N/NC(N)=S)cc(Br)c1OCc1ccccc1F do in these assays?
Cruzain inh noDet: 0.199µM; Cruzain inh Det: 0.562µM; NS1 function inh: inactive

What do the screens show for `COc1ccccc1/C=C/C=C1N=C(/C=C/c2ccc(Cl)cc2)OC/1=O`?
Cruzain inh noDet: 15.8µM; Cruzain inh Det: inactive; NS1 function inh: inactive

What do the screens show for `NC(Cc1nc2ccccc2[nH]1)c1ccc(Cl)cc1` (stereo unspecified)?
NS1 function inh: inactive

How did COc1ccc(C)cc1NC(=O)Cn1cnc2sc(C)c(S(=O)(=O)N3CCOCC3)c2c1=O do in these assays?
Cruzain inh noDet: inactive; Cruzain inh Det: inactive; NS1 function inh: inactive

What do the screens show for `CC(=O)c1ccc(-n2nnnc2SCC(=O)Nc2sc(C)c(C)c2C#N)cc1`?
Cruzain inh noDet: inactive; Cruzain inh Det: inactive; NS1 function inh: inactive

What do the screens show for `COc1cc(NS(=O)(=O)c2ccc(Nc3nc(-c4ccccn4)cs3)cc2)nc(OC)n1`?
NS1 function inh: inactive

How did Cn1cnnc1SCC(=O)Nc1ccccc1C(=O)NC1CC1 do in these assays?
Cruzain inh noDet: inactive; Cruzain inh Det: inactive; NS1 function inh: inactive

What do the screens show for `COc1ccc(Br)cc1C(=O)Nc1ccc(-c2nc3ncccc3o2)cc1C`?
Cruzain inh noDet: inactive; Cruzain inh Det: inactive

Results for N#C[C@H]1[C@H](c2ccccc2)[C@](C#N)(C(=O)c2ccccc2)[C@@H]2C=Cc3ccccc3N21 ?
Cruzain inh noDet: 25µM; Cruzain inh Det: inactive; NS1 function inh: inactive

How did COc1ccc(NCc2cc3cc4c(cc3n(CC(=O)Nc3cc(C)cc(C)c3)c2=O)OCO4)cc1 do in these assays?
Cruzain inh noDet: inconclusive; Cruzain inh Det: inactive

Results for Cc1ccc(OCc2ccc(C(=O)Nc3cc(C)on3)o2)c([N+](=O)[O-])c1 ?
NS1 function inh: inactive

What do the screens show for `Cc1ccc(-c2nnc(NC(=O)c3ccc4c(c3)OCCO4)o2)c(C)c1`?
Cruzain inh noDet: inactive; Cruzain inh Det: inactive

What do the screens show for `CCCCCCCCC1=NCCc2c1[nH]c1ccccc21`?
NS1 function inh: inactive

Results for O=C(O)C/C(=C\c1ccc2c(c1)OCO2)c1nc2ccccc2s1 ?
NS1 function inh: inactive

What do the screens show for `CCOc1ccc2noc3c2c1C(=O)c1ccccc1-3`?
Cruzain inh noDet: inactive; Cruzain inh Det: inactive; NS1 function inh: inactive

Results for Cc1cc(C(=O)OCC(=O)Nc2ccc(F)cc2[N+](=O)[O-])c2ccccc2n1 ?
Cruzain inh noDet: 20µM; Cruzain inh Det: inactive; NS1 function inh: inactive

What do the screens show for `CCN(C(=O)NCc1noc2ccccc12)c1cc(C)ccc1C`?
Cruzain inh noDet: inactive; Cruzain inh Det: inactive

How did O=C(O)c1ccc(NC(=O)c2cc3ccccc3o2)cc1 do in these assays?
Cruzain inh noDet: inactive; Cruzain inh Det: inactive; NS1 function inh: inactive

Results for COc1ccccc1/C=C/C(=O)c1ccccc1 ?
NS1 function inh: inactive
